# Experimental data from the supplement of paper PMC11732987, “Enantioselective OTUD7B fragment discovery through chemoproteomics screening and high-throughput optimisation” (Communications Chemistry, 2025).
# Unmarked numbers belong to inactive results.
# Columns and labels:
# Experiment in all cases: log2 ratio of Biotin-Ahx-Ub-VS probe labelling (fragment/DMSO); higher = less target engagement (more negative = stronger competition), active = hit call of the paper (q ≤ 0.05, log2 ratio ≤ -1)
# Details in all cases: compound concentration: 200 uM; treatment time: 3 h
# [1] = target: T1, ALG13 (UniProt Q9NP73)
# T1 sequence (whole entry): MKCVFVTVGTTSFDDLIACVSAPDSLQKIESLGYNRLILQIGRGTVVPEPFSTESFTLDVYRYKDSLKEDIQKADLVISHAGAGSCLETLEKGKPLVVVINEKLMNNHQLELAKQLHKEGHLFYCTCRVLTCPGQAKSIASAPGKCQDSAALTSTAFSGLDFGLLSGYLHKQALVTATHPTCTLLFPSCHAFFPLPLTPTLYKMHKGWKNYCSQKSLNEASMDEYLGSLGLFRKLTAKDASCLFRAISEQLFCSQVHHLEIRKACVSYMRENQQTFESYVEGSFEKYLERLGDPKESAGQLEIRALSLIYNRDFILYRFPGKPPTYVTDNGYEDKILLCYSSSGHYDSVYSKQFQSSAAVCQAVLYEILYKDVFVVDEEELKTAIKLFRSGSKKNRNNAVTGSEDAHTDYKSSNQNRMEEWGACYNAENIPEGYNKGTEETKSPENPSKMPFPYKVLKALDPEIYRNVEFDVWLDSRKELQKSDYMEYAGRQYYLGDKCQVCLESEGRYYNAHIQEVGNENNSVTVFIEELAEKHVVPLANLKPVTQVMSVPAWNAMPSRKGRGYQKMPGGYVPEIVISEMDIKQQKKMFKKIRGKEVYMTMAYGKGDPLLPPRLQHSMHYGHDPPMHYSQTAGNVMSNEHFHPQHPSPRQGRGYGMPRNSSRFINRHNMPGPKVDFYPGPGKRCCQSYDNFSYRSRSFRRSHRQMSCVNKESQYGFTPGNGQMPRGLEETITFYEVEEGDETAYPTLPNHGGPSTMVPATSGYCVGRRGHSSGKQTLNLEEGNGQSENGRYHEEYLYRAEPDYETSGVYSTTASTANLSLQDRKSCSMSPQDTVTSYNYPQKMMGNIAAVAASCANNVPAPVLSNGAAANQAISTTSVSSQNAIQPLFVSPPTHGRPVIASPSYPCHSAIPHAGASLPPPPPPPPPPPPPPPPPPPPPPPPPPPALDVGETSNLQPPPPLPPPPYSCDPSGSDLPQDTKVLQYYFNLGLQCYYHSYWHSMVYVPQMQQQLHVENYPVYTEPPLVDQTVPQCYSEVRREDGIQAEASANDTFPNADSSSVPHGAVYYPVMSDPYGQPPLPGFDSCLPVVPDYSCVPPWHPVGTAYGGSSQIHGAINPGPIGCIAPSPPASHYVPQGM
# In short: (§1)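 HEK293T lysate (495 µg per sample, in Tris/CHAPS/IGEPAL buffer with protease inhibitors) was treated in triplicate with fragment at 200 µM or with DMSO for 3 h. It was then treated with Biotin-Ahx-Ub-VS (0.5 µM final) for 1 h. Labelled DUBs were NeutrAvidin-enriched, digested with LysC and trypsin, and run by diaPASEF LC-MS/MS. Spectronaut label-free quantities were global-median-normalised. Values are average log2 ratios fragment/DMSO by unpaired t-test, using proteins with ≥2 unique peptides.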
# [2] = target: ATXN3 (UniProt P54252)
# In short: as §1
# [3] = target: T2, BAP1 (UniProt Q92560)
# T2 sequence (whole entry): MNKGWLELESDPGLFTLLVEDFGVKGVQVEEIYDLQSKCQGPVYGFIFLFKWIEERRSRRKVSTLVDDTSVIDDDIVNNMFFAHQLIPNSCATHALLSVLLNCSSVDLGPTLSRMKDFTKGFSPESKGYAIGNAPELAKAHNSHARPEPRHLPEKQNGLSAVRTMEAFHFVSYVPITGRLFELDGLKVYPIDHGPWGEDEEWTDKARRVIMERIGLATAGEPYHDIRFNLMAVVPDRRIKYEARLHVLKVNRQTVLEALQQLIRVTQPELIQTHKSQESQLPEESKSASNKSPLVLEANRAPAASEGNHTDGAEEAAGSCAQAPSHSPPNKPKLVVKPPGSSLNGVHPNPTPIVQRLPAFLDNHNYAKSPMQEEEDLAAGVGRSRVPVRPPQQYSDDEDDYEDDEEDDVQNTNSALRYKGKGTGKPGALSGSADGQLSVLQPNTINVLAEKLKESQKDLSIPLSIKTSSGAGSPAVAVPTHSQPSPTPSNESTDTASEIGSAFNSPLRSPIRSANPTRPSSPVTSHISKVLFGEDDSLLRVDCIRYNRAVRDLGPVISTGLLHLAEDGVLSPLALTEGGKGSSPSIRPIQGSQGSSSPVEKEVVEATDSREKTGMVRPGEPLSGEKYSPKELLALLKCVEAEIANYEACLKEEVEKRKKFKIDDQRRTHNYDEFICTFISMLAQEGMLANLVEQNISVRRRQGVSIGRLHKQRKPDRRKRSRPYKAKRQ
# In short: as §1
# [4] = target: EIF3F (UniProt O00303)
# In short: as §1
# [5] = target: EIF3H (UniProt O15372)
# In short: as §1
# [6] = target: T3, FAM105A (UniProt Q9NUU6)
# T3 sequence (whole entry): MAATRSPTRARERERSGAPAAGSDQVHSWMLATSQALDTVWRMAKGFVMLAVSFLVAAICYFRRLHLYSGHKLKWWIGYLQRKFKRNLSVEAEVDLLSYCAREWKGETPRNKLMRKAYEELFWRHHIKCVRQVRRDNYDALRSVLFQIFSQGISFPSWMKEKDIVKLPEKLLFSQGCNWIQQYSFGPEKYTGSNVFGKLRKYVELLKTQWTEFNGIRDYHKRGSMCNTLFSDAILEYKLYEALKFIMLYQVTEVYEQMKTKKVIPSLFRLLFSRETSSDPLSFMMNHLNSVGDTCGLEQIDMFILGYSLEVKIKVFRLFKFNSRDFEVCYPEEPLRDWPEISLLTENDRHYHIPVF
# In short: as §1
# [7] = target: OTUB1 (UniProt Q96FW1)
# In short: as §1
# [8] = target: T4, OTUD4 (UniProt Q01804)
# T4 sequence (whole entry): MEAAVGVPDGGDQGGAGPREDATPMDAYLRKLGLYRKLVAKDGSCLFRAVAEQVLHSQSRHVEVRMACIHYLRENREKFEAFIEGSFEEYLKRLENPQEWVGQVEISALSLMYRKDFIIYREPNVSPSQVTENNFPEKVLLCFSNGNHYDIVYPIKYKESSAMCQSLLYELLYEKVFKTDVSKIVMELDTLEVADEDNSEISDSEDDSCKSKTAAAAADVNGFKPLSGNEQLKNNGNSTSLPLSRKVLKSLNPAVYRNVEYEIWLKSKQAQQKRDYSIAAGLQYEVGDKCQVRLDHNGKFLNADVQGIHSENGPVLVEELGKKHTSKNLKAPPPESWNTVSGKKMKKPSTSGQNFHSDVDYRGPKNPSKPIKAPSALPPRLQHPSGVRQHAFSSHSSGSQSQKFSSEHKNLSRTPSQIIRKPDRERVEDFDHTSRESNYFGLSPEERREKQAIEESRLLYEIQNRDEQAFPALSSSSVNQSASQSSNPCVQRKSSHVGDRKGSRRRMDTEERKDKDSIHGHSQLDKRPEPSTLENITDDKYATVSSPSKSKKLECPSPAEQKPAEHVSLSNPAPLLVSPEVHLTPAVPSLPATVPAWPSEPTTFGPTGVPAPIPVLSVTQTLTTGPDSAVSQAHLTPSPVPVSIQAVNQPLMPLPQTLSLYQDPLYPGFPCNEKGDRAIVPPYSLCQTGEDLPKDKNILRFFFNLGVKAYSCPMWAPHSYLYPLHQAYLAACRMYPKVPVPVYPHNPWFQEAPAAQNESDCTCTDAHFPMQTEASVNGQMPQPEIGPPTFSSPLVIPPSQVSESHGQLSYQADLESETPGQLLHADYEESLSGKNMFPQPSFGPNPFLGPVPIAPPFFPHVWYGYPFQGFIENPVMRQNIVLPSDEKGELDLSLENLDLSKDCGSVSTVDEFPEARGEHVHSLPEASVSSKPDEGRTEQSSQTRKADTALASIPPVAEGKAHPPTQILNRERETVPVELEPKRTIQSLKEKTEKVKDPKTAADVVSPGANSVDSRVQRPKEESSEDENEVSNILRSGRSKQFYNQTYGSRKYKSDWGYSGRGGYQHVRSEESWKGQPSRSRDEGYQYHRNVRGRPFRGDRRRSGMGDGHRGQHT
# In short: as §1
# [9] = target: T5, OTUD5 (UniProt Q96G74)
# T5 sequence (whole entry): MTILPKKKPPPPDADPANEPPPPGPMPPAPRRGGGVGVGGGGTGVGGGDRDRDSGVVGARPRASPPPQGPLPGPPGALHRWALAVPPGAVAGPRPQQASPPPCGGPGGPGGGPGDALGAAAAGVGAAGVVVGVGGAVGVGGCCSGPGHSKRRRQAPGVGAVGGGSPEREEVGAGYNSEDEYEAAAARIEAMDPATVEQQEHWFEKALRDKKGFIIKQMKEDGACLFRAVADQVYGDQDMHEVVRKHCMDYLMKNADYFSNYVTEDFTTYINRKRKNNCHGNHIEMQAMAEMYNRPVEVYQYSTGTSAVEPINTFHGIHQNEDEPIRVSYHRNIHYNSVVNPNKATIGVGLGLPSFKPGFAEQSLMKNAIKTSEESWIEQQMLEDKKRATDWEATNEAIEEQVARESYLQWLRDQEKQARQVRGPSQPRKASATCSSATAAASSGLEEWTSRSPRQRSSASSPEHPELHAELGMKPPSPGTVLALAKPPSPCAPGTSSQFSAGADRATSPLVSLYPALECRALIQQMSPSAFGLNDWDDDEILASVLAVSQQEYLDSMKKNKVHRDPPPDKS
# In short: as §1
# OTUB1, sequence (Q96FW1 whole entry): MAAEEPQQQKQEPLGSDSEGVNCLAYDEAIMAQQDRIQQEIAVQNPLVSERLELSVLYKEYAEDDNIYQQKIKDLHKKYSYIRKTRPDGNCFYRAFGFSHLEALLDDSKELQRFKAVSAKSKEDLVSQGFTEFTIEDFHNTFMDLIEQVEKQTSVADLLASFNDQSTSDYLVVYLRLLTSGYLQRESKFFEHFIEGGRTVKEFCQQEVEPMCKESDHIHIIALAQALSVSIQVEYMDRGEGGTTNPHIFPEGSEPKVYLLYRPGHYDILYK
# ATXN3, sequence (P54252 whole entry): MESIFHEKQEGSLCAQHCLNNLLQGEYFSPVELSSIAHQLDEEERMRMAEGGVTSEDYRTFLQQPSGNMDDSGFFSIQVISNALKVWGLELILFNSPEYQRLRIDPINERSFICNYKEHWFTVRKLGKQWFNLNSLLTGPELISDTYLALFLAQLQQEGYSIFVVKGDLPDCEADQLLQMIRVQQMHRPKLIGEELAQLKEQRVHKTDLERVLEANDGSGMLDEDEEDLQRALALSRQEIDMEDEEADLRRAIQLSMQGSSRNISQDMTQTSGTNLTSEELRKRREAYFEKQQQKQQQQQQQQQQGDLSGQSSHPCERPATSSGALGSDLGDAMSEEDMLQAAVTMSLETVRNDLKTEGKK
# EIF3F, sequence (O00303 whole entry): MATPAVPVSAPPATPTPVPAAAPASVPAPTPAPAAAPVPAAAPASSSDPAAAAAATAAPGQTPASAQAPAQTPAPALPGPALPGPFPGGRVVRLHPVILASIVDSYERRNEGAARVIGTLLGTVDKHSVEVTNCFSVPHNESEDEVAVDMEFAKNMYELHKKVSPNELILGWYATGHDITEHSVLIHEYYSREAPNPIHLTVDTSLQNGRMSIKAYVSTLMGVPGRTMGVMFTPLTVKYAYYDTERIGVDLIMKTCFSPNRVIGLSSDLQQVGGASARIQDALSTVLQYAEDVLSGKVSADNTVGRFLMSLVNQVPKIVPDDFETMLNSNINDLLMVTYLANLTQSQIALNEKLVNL
# EIF3H, sequence (O15372 whole entry): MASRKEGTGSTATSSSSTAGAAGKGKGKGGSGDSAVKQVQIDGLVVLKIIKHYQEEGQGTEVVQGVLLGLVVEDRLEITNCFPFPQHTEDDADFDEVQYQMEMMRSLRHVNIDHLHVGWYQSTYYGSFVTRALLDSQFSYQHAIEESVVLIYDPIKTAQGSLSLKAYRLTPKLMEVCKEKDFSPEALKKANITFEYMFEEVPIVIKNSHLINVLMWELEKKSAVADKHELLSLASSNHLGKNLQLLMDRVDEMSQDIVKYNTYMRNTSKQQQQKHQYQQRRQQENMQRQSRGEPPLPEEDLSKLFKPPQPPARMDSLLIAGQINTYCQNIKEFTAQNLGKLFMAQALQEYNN
smiles,measurement,setting,value
CC(NC(=O)CCl)c1cccc2ccccc12 (centres undefined),log2 ratio of Biotin-Ahx-Ub-VS probe labelling,[1],0.0911
same,log2 ratio of Biotin-Ahx-Ub-VS probe labelling,[2],-0.129
same,log2 ratio of Biotin-Ahx-Ub-VS probe labelling,[3],-4.13 (active)
same,log2 ratio of Biotin-Ahx-Ub-VS probe labelling,[4],-0.0141
same,log2 ratio of Biotin-Ahx-Ub-VS probe labelling,[5],-0.0531
same,log2 ratio of Biotin-Ahx-Ub-VS probe labelling,[6],-0.022
same,log2 ratio of Biotin-Ahx-Ub-VS probe labelling,[7],-0.352
same,log2 ratio of Biotin-Ahx-Ub-VS probe labelling,[8],-1.01 (active)
same,log2 ratio of Biotin-Ahx-Ub-VS probe labelling,[9],-0.234
